High-throughput results as filed in PubChem BioAssay.
In the library only some 7.5% were active in any assay of this set; here they are far more common.
SMN2 splice up = qHTS Assay for Enhancers of SMN2 Splice Variant Expression. HEK293 SMN2-luciferase splicing reporter, luminescence, 30-36 h. Potency, µM (titrated, usually from 46.1 µM), inactives show at the top dose activity change, positive = activation, actives largely listed as activators. 210,000 compounds, 2.8% hits. AID 1458, 2008; note: % of control where 0% means no effect; nearly all actives have a fitted effect of over 55% in size
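HEK293 cells carry an SMN2 […]–luciferase reporter in which exon 7 inclusion puts luciferase in frame. Cells were plated 10-12 h before compound addition, then incubated 30-36 h at 37C. ONE-Glo luminescence was read; sodium butyrate at 4.5 mM final served as control.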
Luc counter = Counterscreen for Luciferase (Kinase-Glo TM) Inhibition | Luciferin 4-monooxygenase (Photuris pensylvanica), Q27757 | Potency, µM (highest dose often 38.3 µM), without a hit: at the highest dose activity change, negative = inhibition, usual class: inhibitors | 200,000 compounds, 0.28% hits | Kinase-Glo luciferase, ATP luminescence, 8 min; note: % is set by controls: 0 for no effect and ±100 for the full control effect; nearly all actives have a fitted effect of over 60% in size
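Compound is pinned into ATP-containing buffer (10 uM ATP, imidazole pH 7.2, 7 mM MgCl2). Kinase-Glo luciferase reagent is then added. Light output is recorded following an 8-min room-temperature incubation.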
NPC1 promoter act = qHTS Assay for NPC1 Promoter Activators. Huh7 NPC1 promoter luciferase reporter, 24 h. Potency, µM (doses to about 9.22 µM), for inactives: at the highest dose activation, hits mostly activators. 320,000 compounds, 2.4% hits; note: % of control where 0% means no effect; nearly all actives have a fitted effect of over 60% in size
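Quantitative HTS used a cell-based reporter: Huh7 cells stably bearing the NPC1 promoter upstream of luciferase were treated with compounds for 24 h, and promoter activation was read as luminescence.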
ELG1 genotox = qHTS screen for small molecules that induce genotoxicity in human embryonic kidney (HEK293T) cells expressing luciferase-tagged ELG1; 330,000 compounds, 1.3% hits; Potency, µM (highest dose often 46 µM), for the others: at the top dose activity change, positive = activation, usual class: activators; HEK293T ELG1-luciferase reporter, luminescence, 16 h; note: % of control where 0% means no effect; nearly all actives have a fitted effect of over 60% in size
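Quantitative HTS format in 1536-well plates. HEK293T ELG1-luciferase reporter cells receive test compound and are incubated 16 hr at 37 °C, 5% CO2; ONE-Glo added, 30 min room temperature, then luminescence read.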
Rab9 prom act = qHTS Assay for Rab9 Promoter Activators; Huh7 Rab9 promoter-luciferase reporter, luminescence, 24 h; Potency, µM (doses to about 9.22 µM), inactives show top-dose activation, negative = inhibition, actives largely listed as activators; 320,000 compounds, 2.8% hits; AID 485297, 2010; note: % of control where 0% means no effect; nearly all actives have a fitted effect of over 60% in size
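Huh7 cells stably carrying a Rab9 promoter-luciferase reporter, 1500 cells per well in OP-MEM I with 10% FBS, treated with compound 24 hours at 37C. Luciferase activity read by luminescence after 10 minutes with Amplite reagent.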
FLuc modulator = qHTS profiling assay for firefly luciferase inhibitor/activator using purifed enzyme and Km concentrations of substrates (counterscreen for miR-21 project). Luciferin 4-monooxygenase (Photinus pyralis), P08659. purified FLuc, Km substrates, luminescence inhibition. Potency, µM (highest dose often 57.5 µM), for inactives: at the top dose activity change, negative = inhibition, hits mostly inhibitors. 360,000 compounds, 6.9% hits;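 note: plate controls were vehicle for no effect and reference inhibitor for full effect; nearly all actives have a fitted effect of over 55% in size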
Target sequence (P08659 whole entry, looked up): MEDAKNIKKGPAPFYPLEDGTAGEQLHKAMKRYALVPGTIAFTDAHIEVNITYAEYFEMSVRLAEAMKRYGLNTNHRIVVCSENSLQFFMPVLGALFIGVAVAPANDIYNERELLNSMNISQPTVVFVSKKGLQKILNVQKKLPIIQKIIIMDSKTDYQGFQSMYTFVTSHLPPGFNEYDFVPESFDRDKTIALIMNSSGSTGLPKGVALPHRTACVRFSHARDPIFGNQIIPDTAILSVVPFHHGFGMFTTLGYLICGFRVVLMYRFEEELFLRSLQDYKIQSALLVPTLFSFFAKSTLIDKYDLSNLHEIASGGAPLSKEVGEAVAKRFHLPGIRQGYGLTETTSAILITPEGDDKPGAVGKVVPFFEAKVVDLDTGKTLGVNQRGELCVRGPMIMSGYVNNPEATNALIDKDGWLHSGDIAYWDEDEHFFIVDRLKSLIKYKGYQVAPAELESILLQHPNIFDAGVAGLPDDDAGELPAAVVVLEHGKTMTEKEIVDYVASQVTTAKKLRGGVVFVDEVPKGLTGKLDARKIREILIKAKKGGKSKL
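Purified P. pyralis luciferase, 10 nM final, with Km-level 10 uM D-luciferin and 10 uM ATP in 50 mM Tris acetate pH 7.5, 10 mM Mg acetate, 0.01% Tween-20, 0.05% BSA; 6-point qHTS titration about 60 µM downward; luminescence read.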
* marks the source's active call; other numbers are inactive results; ? = inconclusive; . = no result shown. Calls come from the whole dose curve; as a rule, active = well fitted curve in the direction sought with a large enough effect; inconclusive = small, poorly fitted or top-dose-only effect, or another doubt; inactive = no such curve, though single readings can be large; an effect the other way counts as inactive or inconclusive. Potency is the fitted concentration of half-maximal effect.

SMILES	SMN2 splice up	Luc counter	NPC1 promoter act	ELG1 genotox	Rab9 prom act	FLuc modulator
CSc1cccc(NS(=O)(=O)c2ccc3[nH]cc(C(=O)N4CCCCCC4)c(=O)c3c2)c1	0%	.	.	.	.	?
COc1ccc(C(=O)Nc2cc(C(C)C)c(O)c(S(=O)(=O)c3ccc(OC)cc3)c2C)cc1	16µM*	.	.	.	.	?
Cc1ccc2oc(C(=O)NCCC3CCCCO3)c(C)c2c1 (stereo not given)	.	.	0.56µM*	3.7µM*	0.45µM*	2.7µM*
Cc1cc(C)c2c(CN3CCCCC3)cc(=O)oc2c1	.	.	3%	8%	-1%	?
CCS(=O)(=O)N1CCC(c2nc(-c3ccc(C(F)(F)F)cc3)no2)CC1	-47%	0%	-15%	-12%	-18%	2%
Cn1c(NCCCO)nc2c1c(=O)n(Cc1cccc(F)c1)c(=O)n2C	12%	.	.	.	.	4%
CCCc1cc2c(n1CCc1ccc(Cl)cc1)C(C)C1CN(C(=O)c3ccccc3)C(C)(C(=O)OC)C21 (stereo not given)	-17%	-3%	.	.	.	.
C/C(=N\Nc1cc(Cl)nc(C)n1)c1ccccc1	31%	-3%	?	9%	?	9.5µM*
Cc1ccc(NC(=O)c2noc3c2CCc2ccccc2-3)cc1	?	-3%	4µM*	21µM*	2.8µM*	7.6µM*
CCN1CCc2nc(NC(=O)c3ccccc3)sc2C1	10%	-6%	.	.	.	7.6µM*
COc1ccccc1NC(=O)NC(=O)c1ccccc1	.	.	2.5µM*	?	?	1.2µM*
CCOC(=O)Cc1nnc(-c2ccccc2)o1	9%	-3%	-1%	3%	-1%	-2%
COc1ccccc1/C=C/C(=O)OCC(=O)Nc1ccc2c(c1)OCCO2	.	.	0%	2%	-5%	.
Clc1nssc1=Nc1ccccc1	-12%	-4%	1%	-7%	-3%	21µM*
O=C(NCC1CCCN(C(=O)c2cscn2)C1)c1ccccc1Cl (stereo not given)	.	-1%	0%	8%	-1%	?
O=C(O)c1ccc(NS(=O)(=O)c2ccsc2C(=O)O)c(O)c1	-3%	3%	.	.	.	.
Cc1ccc(OCCn2c(-c3ccc(Cl)cc3)nc3ccccc3c2=O)c(C)c1	-7%	.	.	.	.	-4%
C=CCC(=O)N1CCCC(CNC(=O)c2ccc(-c3ccccc3)cc2)C1 (stereo not given)	.	-1%	-2%	0%	-3%	24µM*
COc1cc(O)ccc1C(C)=O	3%	0%	.	.	.	.
CCOC(=O)c1c(Nc2ccccc2)sc(/C=C2\C=Nc3ccccc32)c1O	-6%	-3%	-4%	12%	-3%	6%
Oc1cc2c(cc1O)[C@H]1c3ccc(O)c(O)c3OC[C@@]1(O)C2	-20%	0%	-2%	2%	0%	15µM*
c1ccc(CSCc2nc3ccccc3[nH]2)cc1	?	-8%	?	?	2.5µM*	19µM*
O=C(Nc1ccc(F)cc1F)c1noc2c1CCc1ccccc1-2	11µM*	.	.	.	.	?
CCOC(=O)CSC1=Nc2ccccc2C2=NC(CCC(=O)NCc3ccccc3)C(=O)N12 (stereo not given)	.	.	.	.	.	-1%
c1ccc(COc2ccc(OCCCN3CCCCC3)cc2)cc1	?	-5%	?	7.9µM*	3.2µM*	13µM*
SMILES	SMN2 splice up	Luc counter	NPC1 promoter act	ELG1 genotox	Rab9 prom act	FLuc modulator
COc1cccc(/C=N/NC(=O)c2cnccn2)c1O	.	.	-23%	15%	-23%	15µM*
Cn1cc(/C=N/NC(N)=S)c2ccccc21	.	.	4%	-1%	-8%	-11%
O=C(Nc1ccc(Br)cc1)C1Cc2ccccc2O/C1=N\O (stereo not given)	.	.	3.2µM*	18µM*	2.8µM*	?
Cc1ccccc1CC(=O)N1CCCC(CNC(=O)c2ccc(F)cc2)C1 (stereo not given)	.	.	8%	0%	-1%	0%
Cc1c(C(=O)N2CCc3ccccc3C2)oc2ccccc12	.	.	?	15%	22%	24µM*
COc1ccc(NC(=O)c2sc3nc(C)cc(C)c3c2N)cc1	.	.	1.6µM*	?	1.3µM*	3.8µM*
CC(=O)c1ccc(OC(=O)COc2ccccc2)cc1	.	.	1%	24%	0%	21µM*
N#CC1=C(N)N2C(=C(C#N)C1c1ccccc1)Sc1ccccc12 (stereo not given)	?	-3%	5%	9%	5%	-5%
COc1ccc(CN2C(=O)CS/C2=N/N=C/c2cccs2)cc1	.	.	-16%	13%	11%	17µM*
O=C(Nc1ccc(N=Nc2ccccc2)cc1)c1cccc(Cl)c1	17%	-1%	5%	10%	0%	-1%
CCCCOC(=O)Nc1nc2ccccc2s1	25µM*	-7%	2.8µM*	?	4µM*	1.1µM*
Cc1cc(C(=O)NC2CCC(C)CC2)c(C)o1 (stereo not given)	.	.	1.4µM*	5.2µM*	1.8µM*	9.5µM*
CCCC1=Nc2cc(C(=O)NC3CCCC3)ccc2Sc2ccc(C)cc21	-26%	.	.	.	.	-11%
Fc1ccc2c(c1)-c1c(cnc3cc(-c4ccc(Cl)cc4)nn13)CO2	6%	.	.	.	.	1%
CC(/C=N/N1CCN(c2ccccc2)CC1)=C\c1ccco1	14µM*	7.9µM*	2µM*	?	?	2.4µM*
Cc1ccccc1OCc1nnc2c3cnn(C)c3ncn12	19%	-9%	3.2µM*	?	4µM*	21µM*
O=C(NC1CC1)c1cc2cc3ccccc3nc2s1	.	.	2.2µM*	?	3.5µM*	11µM*
Cc1cc(Cl)c2oc(C(=O)N(C)Cc3ccon3)c(C)c2c1	.	.	4µM*	18µM*	2.8µM*	13µM*
O=C(Nc1sc2c(c1C(=O)O)CCCCC2)c1ccccc1F	5.6µM*	-5%	3.2µM*	-7%	4µM*	11µM*
Cc1ccc(Nc2nnc(SCC(=O)Nc3cccc(S(=O)(=O)NC4=NCCCCC4)c3)s2)cc1	12%	-2%	11%	5%	1%	1.9µM*
C=CCOc1ccc(C2c3c(oc4ccccc4c3=O)C(=O)N2CCCN2CCOCC2)cc1 (stereo not given)	4%	0%	-3%	7%	0%	4%
